Screening data deposited in PubChem by National Center for Advancing Translational Sciences (NCATS).
LASV entry inh = qHTS for Inhibitors of binding or entry into cells for Lassa Virus. Lassa virus pseudotype entry inhibition, cell reporter. Potency, µM (titrated, usually from 37.9 µM), actives largely listed as inhibitors. 300,000 compounds, 1.2% hits; calls by dose curve; tested in HEK293 cells; also: nearly all actives have a fitted effect of over 50% in size
FMDV inh = High Throughput Screening for Foot and Mouth Disease Virus Antivirals | FMDV antiviral cell-based qHTS | 410,000 compounds, 1.2% hits | Potency, µM (top dose mostly 57.9 µM), most hits filed as inhibitors; calls by dose curve; tested in HEK293T cells; also: read-out not given here; nearly all actives have a fitted effect of over 45% in size
Vaccinia mCherry = qHTS for Stage-Specific Inhibitors of Vaccinia Orthopoxvirus: mCherry Reporter Primary qHTS; AID 720579, 2013; Vaccinia virus mCherry reporter infection, fluorescence; 310,000 compounds, 0.63% hits; Potency, µM (top dose mostly 36.5 µM), actives largely listed as inhibitors; calls by dose curve; tested in A549 cells; also: nearly all actives have a fitted effect of over 35% in size
Marburg entry inh = qHTS for inhibitors of binding or entry into cells for Marburg Virus; Marburg virus pseudotyped entry inhibition, cell reporter; Potency, µM (doses to about 37.8 µM), actives largely listed as inhibitors; 300,000 compounds, 1.8% hits; AID 540276, 2011; calls by dose curve; tested in HEK293 cells
Sm TGR block = qHTS Assay for the Inhibitors of Schistosoma Mansoni Peroxiredoxins | Schistosoma mansoni thioredoxin glutathione reductase (TGR), Q962Y6 | purified TGR, DTNB reduction, TNB absorbance 405 nm | Potency, µM (titrated, usually from 114 µM), actives largely listed as inhibitors | 360,000 compounds, 3% hits | AID 485364, 2010; active = well fitted inhibition curve with a large enough effect; inconclusive = small, poorly fitted or top-dose-only effect; inactive = no such curve, though single readings can be large or run the other way; also: nearly all actives have a fitted effect of over 60% in size
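TGR 20 nM + NADPH 100 uM (dispensed conc.), cpd preinc 15 min RT; start with NADPH (500 uM addition) then DTNB (15 mM addition). Kinetic TNB absorbance, 405 nm filter. Four-parameter Hill fit across titration.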
Vaccinia Venus = qHTS for Stage-Specific Inhibitors of Vaccinia Orthopoxvirus: Venus Reporter Primary qHTS; Vaccinia virus Venus reporter expression, fluorescence; Potency, µM (series often up to 36.5 µM), most hits filed as inhibitors; 330,000 compounds, 0.46% hits; AID 720580, 2013; calls by dose curve; tested in A549 cells; also: nearly all actives have a fitted effect of over 30% in size
A number is an active result; 0 = inactive; ? = inconclusive; - = not tested or not shown; ! = a repeat was not active; [ ] = dose if it differs, or a comment. Hits are enriched below; roughly 5.4% of the tested compounds scored in any of these assays.

SMILES	LASV entry inh	FMDV inh	Vaccinia mCherry	Marburg entry inh	Sm TGR block	Vaccinia Venus
COc1ccc(S(=O)(=O)n2nc(C)c(S(=O)(=O)N3CCC(C)CC3)c2C)cc1OC	0	0	0	-	0	0
NC(=O)C1(N2CCCCC2)CCN(c2nc(-c3ccccc3)cs2)CC1	0	?	-	?	0	?
COc1ccc(C(=O)N/N=C/c2ccc(OC(=O)c3ccccc3)cc2)cc1	0	0	0	0	0	0
CC(C)CC(=O)NCCNC(=O)c1cc(OCC(F)(F)F)ccc1OCC(F)(F)F	0	0	-	0	0	0
O=C1C(Cl)=C(Nc2ccc(O)cc2)C(=O)c2ccccc21	4.47µM	31.6µM	?	?	2.24µM	?
COc1ccc(CNC(=O)C(=O)NCC(c2cccs2)S(=O)(=O)c2cccs2)cc1 (stereo not drawn)	0	?	0	-	28.2µM	0
CC(C)CCSc1nnc2n(-c3ccccc3)c(=O)c3c4c(sc3n12)CC(C)CC4 (stereo not drawn)	?	0	0	-	0	0
NC(=O)c1cc(N2CC2)c([N+](=O)[O-])cc1[N+](=O)[O-]	0	1.26µM	0	?	-	0
NC(=O)c1nsc(C(=O)N(Cc2ccc(F)cc2)C(C(=O)NCC2CCCO2)c2ccc(F)cc2)c1N (stereo not drawn)	0	0	0	11.2µM	0	0
COc1ccc(N2CCN(c3c(S(=O)(=O)c4ccccc4)cnc4ccc(OC)cc34)CC2)cc1	?	0	0	8.9µM	0	0
Cc1ccc(N/C(C(Cl)=C(Cl)Cl)=C(/Cl)[N+](=O)[O-])c(C)c1	0	0	-	0	7.9µM	-
COc1ccc(-c2cc(C(=O)N3CCc4c(cnc(C)c4CNC(=O)c4ccsc4)C3)[nH]n2)cc1	-	0	0	-	-	0
Cc1ccc(Cn2c(=O)n(-c3cc(C)cc(C)c3)c(=O)c3oc4ccccc4c32)cc1	0	0	0	-	0	0
COc1ccc(Cc2n[nH]c(=S)n2C)cc1Br	0	0	0	0	32µM	0
Cc1cc(C(=O)NNC(=O)/C=C/c2ccco2)c(C)o1	0	0	0	0	2.8µM	0
CCOc1ccccc1N(CC)C(=O)c1cc2c(=O)[nH]c3ccc(C)cc3c2s1	-	0	0	0	0	0
CCN1CCOC(CC(=O)Nc2ccc([N+](=O)[O-])cc2)C1=O (stereo not drawn)	0	0	0[7.34 µM]	0	20µM	0[7.34 µM]
CCN(CC)c1ccc(/C=C/c2ccccn2)cc1	-	-	0	-	-	0
COc1ccc(NC(=S)Nc2ccc(S(=O)(=O)N3CCCCC3)cc2)cc1	-	0	?	-	-	0
COCCN(C(=O)c1ccco1)c1nc(-c2ccccc2)cs1	0	0	0	?	63.1µM	0
COc1ccc2c(c1)[C@@]13CCCC[C@H]1[C@@H](C2)NCC3	?	-	-	18.3µM	-	-
C#CC1(O)CCC2C3CCC4=CC(=O)CCC4=C3C=CC21C (stereo not drawn)	0	0	0	0	-	0
O=[N+]([O-])c1nn(-c2ccc3c(c2)OCCO3)n(O)c1=NCCC1=CCCCC1	0	0	0	0	25.1µM	0
O=C(/C=C/c1ccco1)NCCc1ccc(F)cc1	0	0	?	0	7.1µM	0
Cc1ccc(Nc2sc(C(=O)c3ccccc3)c(N)c2C(=O)NC(C)C)cc1	0	0	0	-	31.6µM	0
SMILES	LASV entry inh	FMDV inh	Vaccinia mCherry	Marburg entry inh	Sm TGR block	Vaccinia Venus
COc1ccc(Cl)cc1NC(=O)c1c(NCc2sccc2C)sc2c1CCCC2	0	0	0[7.34 µM]	-	0	0[7.34 µM]
CCCC(=O)NC(c1ccc(C(C)C)cc1)c1ccc2cccnc2c1O (stereo not drawn)	4.5µM	0	?	?	0	0
COc1ccccc1-c1ccnc(-n2ncc(C(=O)NCCc3ccccn3)c2C)n1	-	0	?	-	-	0
CCOc1cc(Br)c(CN2C(=O)NC3(CCCCCC3)C2=O)cc1OCC	-	?	0	11µM	0	0
Cc1cc(N2C(=O)C(O)=C(C(=O)c3cc4ccccc4o3)C2c2cccs2)no1 (stereo not drawn)	0	0	0	0	56µM	0
Clc1ccc(Cn2ncc3c(N4CCCC4)ncnc32)cc1	0	0	-	0	0	0
CCC(C)/C=C/C1=CC2=C(Cl)C(=O)C3(C)OC(=O)C(C(=O)C(C)C(C)O)C3C2=CO1 (stereo not drawn)	-	0	0	-	50.1µM	0
O=C(CN1CCN(c2ccccn2)CC1)Nc1ccccc1Br	-	0	-	-	0	-
N#CC1=C(N)N(c2ccc(F)cc2)C2=C(C1c1ccc(O)cc1)S(=O)(=O)CC2 (stereo not drawn)	0	0	0	?	1.8µM	0
CN1C(C(=O)NCc2ccccc2)CC2Cn3c(nc4ccccc43)C21 (stereo not drawn)	-	0	0	-	0	0
O=C(CCCOc1ccc(Cl)cc1Cl)N/N=C/c1ccccc1O	?	0	7.1µM	?	0	?
CCn1c(NCc2ccco2)nc2c1c(=O)n(C)c(=O)n2C	0	0	-	0	0	-
Cc1ccc(C(=O)C=CNNC(=O)c2ccccc2)cc1	-	0	-	-	40µM	-
O=S(=O)(O)c1cccc(N=Nc2c(O)ccc3ccccc23)c1	-	0	-	-	20µM	-
Clc1ccc(-c2nc3ccc(Cl)cn3c2Cc2cccc(Cl)c2)cc1	-	0	0	-	-	0
CCC(=O)Nc1nc2ccccc2n1Cc1ccccc1Cl	-	0	-	-	0	-
O=C(c1cc(-c2ccco2)nc2ccccc12)N1CCN(Cc2ccccc2)CC1	-	0	-	-	14.1µM	-
COc1ccc(C2C3=C(CC(c4ccco4)CC3=O)Nc3ccccc3N2C(C)=O)cc1 (stereo not drawn)	0	0	-	0	0	0
O=S(=O)(c1ccc(Br)cc1)c1nc(-c2ccco2)oc1SCc1ccccc1Cl	0	0	0	0	0	0
COCC(=O)Nc1cc(C(=O)N2CCCC2c2nccs2)c2c(c1)nc(-c1ccncc1)n2C (stereo not drawn)	-	0	0	-	-	0
COc1ccccc1-c1ccc(C(=O)N(C)CC2COCCO2)c(N2CCN(c3ccccc3F)CC2)n1 (stereo not drawn)	-	0	0	-	-	0
O=[N+]([O-])c1ccc(CNc2ccc(Cl)cc2)s1	3.5µM	?	0	?	?	0
CCCCN(C(=O)CCn1c(=O)oc2ccccc21)c1ccccc1	0	0	0	0	25.1µM!	0
O=C(CCc1nnc2n(Cc3ccccc3Cl)c(=O)c3ccccc3n12)Nc1ccc(F)cc1	-	0	10µM	?	0	10µM
O=S(=O)(c1ccc2c(c1)OCCO2)N1CCC(c2nc3ccc(Cl)cc3[nH]2)CC1	0	14µM	?	?	0	?
COC(=O)c1ccc([C@H]2/C(=C(\O)c3ccc(OC)cc3)C(=O)C(=O)N2Cc2ccco2)cc1	-	-	-	0	-	-
